In all, about 370,000 compounds went through this assay and about 4,100 (1.1%) were called active. For the sample, actives were picked, then their nearest neighbours and some compounds at random. Unmarked numbers belong to inactive results.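 How the source made its calls: active means inhibition above the mean over all tested compounds plus 3 SD (cut at about 3.6% in these data); inactive means the rest.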
assay: relief of DAX-1 repression of SF-1 activity – cell-based, luminescence, SF-1 (NR5A1), full-length DAX-1, primary screen (AID 652010); conditions: HEK293T StAR-luciferase reporter, SF-1/DAX-1 repression relief; at 6.8 µM; active compounds read high;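 further: 0% = DAX-1 cells with DMSO and 100% = cells lacking DAX-1 with DMSO; higher inhibition means more luminescence from relief of DAX-1 repression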

| Structure (SMILES) | inhibition |
| --- | --- |
| C=CCN1C(=O)[C@@H](CC(=O)N2CCN(C(=O)c3ccco3)CC2)[C@]2(C(=O)OC)CCCCC=C12 | 0.15% |
| CC(CNC(=O)c1ccc(N)cc1)NC(=O)c1ccc(N)cc1 (stereo not drawn) | 0.06% |
| N#Cc1cccc(OC(=O)c2ccc3c(=O)n4c(nc3c2)CCC4)c1 | -0.02% |
| CC1CN/C(=C\C(=O)c2ccc(Br)cc2)C(=O)N1 (stereo not drawn) | 4.26% (active) |
| CCCCCCN1CCS(=O)(=O)N(Cc2ccc(C(F)(F)F)cc2)C(C(=O)OC)C1 (stereo not drawn) | -0.72% |
| CC(C)c1cccc(-c2csc(C(O)c3ccccc3)n2)c1 (stereo not drawn) | 0.06% |
| COc1ccc2c(c1)CN1CN(CCc3ccccc3)S(=O)(=O)CC21 (stereo not drawn) | -0.75% |
| Cc1ccc(-n2c(SCC(=O)Nc3ccc(S(=O)(=O)Nc4nccs4)cc3)nnc2-c2cccnc2)cc1 | 0.65% |
| O=C(C1CCN(S(=O)(=O)c2ccccc2)CC1)N1CCN(C2CCCCC2)CC1 | 0.23% |
| O=C(NCCc1csc(-c2ccccc2)n1)c1ccccc1F | -1.18% |
| CC1CCN(C(=O)CCNC(=O)c2ccccc2)CC1 | 0.21% |
| O=C(c1ccc(Cl)c(S(=O)(=O)N2CCCCC2)c1)N1CCCCCC1 | -3.11% |
| CC(C)CSc1nnc(-c2cccnc2)n1Cc1ccccc1 | -1.22% |
| CCCCNC(=O)C[C@H]1C[C@@]2(C(=O)OC)C(=C[C@H](COCc3ccccc3)O[C@@H]2C)N(Cc2ccc(Cl)cc2Cl)C1=O | -0.49% |
| CN(C)CCN(C(=O)CN1C(=O)c2ccccc2C1=O)c1nc2cc3c(cc2s1)OCCO3 | 4.33% (active) |
| COCC(=O)N[C@@H]1C[C@@H]2O[C@@H](CO)CC[C@@H]2O[C@@H]1CCc1ccc(-c2ccccc2)cc1 | -0.14% |
| CC(=O)c1cc(C#N)c(SCC(=O)Nc2nccs2)nc1C | 0.62% |
| O=C(NC1CCCCN(Cc2cccc(C(F)(F)F)c2)C1=O)c1ccccc1I (stereo not drawn) | -0.84% |
| Cc1cc(C(=O)NCCc2ccc(Cl)cc2)c(C)o1 | 5.45% (active) |
| COc1ccc(C=C(C#N)C#N)c(CSc2ccccn2)c1 | -0.31% |
| Cc1cc(C)nc(Nc2n[nH]c(-c3ccccc3N)n2)n1 | 4.12% (active) |
| COC(=O)C1=C(C)N(Cc2cccc(C(F)(F)F)c2)C(=NCc2ccccc2)NC1c1ccccc1C(F)(F)F (stereo not drawn) | -0.23% |
| CCCCn1nc(C(=O)N2CCc3ccccc32)c2ccccc2c1=O | -1% |
| CC(OC(=O)CNC(=O)c1ccco1)C(=O)Nc1ccc(Cl)cn1 (stereo not drawn) | -0.16% |
| CCC(CC)c1nnc(NC(=O)C2=COCCO2)s1 | 1.13% |

| Structure (SMILES) | inhibition |
| --- | --- |
| CN(CCc1ccccc1)c1ccc([N+](=O)[O-])cn1 | -0.34% |
| O=C(CCCCCN1C(=O)C2C3C=CC(C3)C2C1=O)Nc1ccccn1 (stereo not drawn) | -0.18% |
| Cc1cc(N)n2nc(-c3ccc(C(C)(C)C)cc3)cc2n1 | 5.95% (active) |
| Cc1c(C(C)c2ccccc2O)[nH]c2ccccc12 (stereo not drawn) | -1.62% |
| Cc1ccnc(NC(=O)Cn2ccc([N+](=O)[O-])n2)c1 | 0.11% |
| COc1ccc(CCNC(=O)COC(=O)Cc2ccccc2F)cc1 | 5.57% (active) |
| COc1ccccc1OCc1nc2ccccc2s1 | 4.19% (active) |
| O=C(NCCc1c[nH]c2ccccc12)OCc1cn(-c2c(F)cccc2F)nn1 | -0.6% |
| Cn1ccnc1SCC(=O)Nc1ccc2c(c1)OCCO2 | 9.81% (active) |
| O=C(Nc1cccc(F)c1)[C@@H]1CCCN1 | -0.32% |
| CCOc1ccc2cc(C#N)c(SCC(=O)OC)nc2c1 | 3.71% (active) |
| Cc1c(C=O)c2ccccc2n1CCOc1ccccc1 | -1.1% |
| CC1CCCN(c2cccc3c2S(=O)(=O)N(Cc2ccc(F)cc2)[C@@H](C)[C@H](c2ccccc2)O3)C1 (stereo partly drawn) | 1.64% |
| COc1ccc(N2CCN(CCNS(=O)(=O)c3ccc(Cl)s3)CC2)cc1 | -1.29% |
| O=C(CCCCCn1c(=O)[nH]c2ccccc2c1=O)NCCc1c[nH]c2ccccc12 | -0.81% |
| COc1ccccc1N(C)S(=O)(=O)c1ccc(C(=O)NC2CCCCCC2)cc1 | -0.26% |
| Cc1cc(C)cc(N(CCC#N)C(=O)CN2C(=O)NC3(CCCC3)C2=O)c1 | -0.09% |
| Cc1cc(OC(=O)NCCc2ccc(F)cc2)ccc1F | -0.8% |
| Cc1cc(C)cc(NC(=O)N2CCC(N(C)CCC(C)C)CC2)c1 | 1.03% |
| Cc1cccc(C(=O)Nc2c(-c3ccc(F)cc3)nc3ncccn23)c1 | -1.21% |
| CCOC(=O)[C@@]12CN(C(=O)OC(C)(C)C)CC=C1N(Cc1ccc(OC)cc1)C(=O)[C@H]2CC(=O)NCc1ccc(OC)c(OC)c1 | -0.16% |
| Cc1cccc(C)c1NC(=O)c1ccc(CN2CCc3ccccc3C2)cc1 | -0.37% |
| Cc1cc(N=Nc2ccc3ccccc3c2)ccc1O | 4.24% (active) |
| COc1ccccc1C(=O)N1C(CC(=O)Nc2ccccc2C)C(=O)NC2CCCCC21 (stereo not drawn) | -0.35% |
| O=C(c1cc(COc2ccc(F)cc2F)on1)N1CCOCC1 | 1.39% |

| Structure (SMILES) | inhibition |
| --- | --- |
| CC(C)N1CCCCC(NC(=O)c2ccc3ccccc3c2)C1=O (stereo not drawn) | 0.26% |
| COCCNC(=S)c1ccc(OC)cc1 | 0.05% |
| COC(=O)[C@H](C(C)C)N1CCc2nnn(Cc3ccc(C)cc3)c2-c2ccccc2S1(=O)=O | -0.28% |
| Cc1c(NC(=O)C(=O)N/N=C/c2cccs2)c(=O)n(-c2ccccc2)n1C | 0.14% |
| O=C(COC(=O)Cc1ccccc1F)NCCc1ccccc1 | 1.4% |
| O=C(NCC1COc2ccccc2O1)c1ccc(NC(=O)c2cc(F)ccc2F)cc1 (stereo not drawn) | -1.54% |
| CSc1nc2nc3c(c(=O)n2[nH]1)CCC3 | -0.21% |
| O=C(NCCN1C(=O)S/C(=C\c2cccnc2)C1=O)c1ccc(S(=O)(=O)N2CCCC2)cc1 | -0.2% |
| CCCCNc1cccc2c1S(=O)(=O)N[C@@H](C)CO2 | -0.56% |
| Cc1cc(NC(=O)COc2ccccc2C#N)no1 | 4.34% (active) |
| O=C1C(=O)N(c2ccccc2)C(c2ccccc2)C1c1ccccc1 (stereo not drawn) | -0.52% |
| COc1ccc(C(CNC(=O)c2cccc(NS(=O)(=O)c3ccc(C)c(F)c3)c2)N2CCCC2)cc1 (stereo not drawn) | 2.54% |
| O=C(CCSc1ccccc1)N1CCN(c2ccccc2F)CC1 | 3.74% (active) |
| CC(C)(O)C#Cc1ccc(CNC[C@H]2O[C@@H](n3cnc4c(=O)[nH]c(N)nc43)[C@H](O)[C@@H]2O)s1 | 5.95% (active) |
| Cc1ccccc1CS(=O)(=O)Cc1ccc(C(=O)Nc2ccc(Cl)cc2)o1 | -3.88% |
| Cc1ccc(S(=O)(=O)N(NC2=NS(=O)(=O)c3ccccc32)C(=O)c2ccccc2)cc1 | 0.29% |
| CCOc1ccc(NC(=O)COc2ccc(S(=O)(=O)N3CCCC3)cc2)cc1 | -0.61% |
| CN[C@H]1C[C@H]2c3cc(N4CCOCC4)ccc3CCN2C[C@H]1[C@H](C)O | -0.26% |
| O=C(NCCc1ccc(F)cc1)c1n[nH]c2ccccc12 | 1.23% |
| COc1ccccc1C(=O)CSc1nnc(-c2ccccn2)n1-c1ccccc1 | -0.86% |
| Cc1ccc2nc(-c3cccnc3)c(NC3CCCC3)n2c1 | -0.53% |
| COc1cccc(/C=C2\CC3(OC(C)=O)CCCN2C3)c1 (stereo not drawn) | 1.86% |
| COc1ccc2nc(-c3ccccn3)ccc2c1 | 15.7% (active) |
| O=C(CN1CCCc2ccccc21)NCc1ccc(F)cc1 | -0.22% |
| COc1ccc(/C=C/C(=O)Nc2ccc(C34CC5CC(CC(O)(C5)C3)C4)cc2)cc1OC | 8.95% (active) |

| Structure (SMILES) | inhibition |
| --- | --- |
| Cc1cc(-c2ccccc2)n2nc(C)c(-c3ccccc3)c2n1 | 0.27% |
| COc1cc(/C=C/C(=O)Nc2ccc(OC)c(S(=O)(=O)N3CCOCC3)c2)ccc1OCC#N | -2.07% |
| O=C(Nc1ccc2nc3n(c(=O)c2c1)CCCC3)c1ccc(Cl)nc1 | -1.19% |
| Cc1cc(=O)n(C)c(=O)n1CCCNc1ccccc1 | 0.36% |
| O=c1c2c(nc3n1CCCCC3)sc1c(O)cccc12 | 4.81% (active) |
| Cn1c(-c2ccccc2)c[n+]2c1CCCCC2 | 0.1% |
| COc1ccc(CN2CCCC(C(=O)c3ccc(Cl)cc3)C2)cc1Cn1cncn1 (stereo not drawn) | 0.63% |
| COc1ccc(NC2=CC(=S)NC(C)(C)C2)cc1 | -0.32% |
| CC(=NCC1CCCO1)c1c(O)[nH]c(=O)[nH]c1=O (stereo not drawn) | 1.34% |
| Cc1cc(NC(=O)COn2nnc3ccccc32)no1 | 0.82% |
| C/C(=N\NC(=O)c1ccccc1F)c1ccccn1 | 6.14% (active) |
| CC(C)CNS(=O)(=O)CC1NCCc2ccccc21 (stereo not drawn) | -0.78% |
| O=C(c1cnn2ccccc12)N1CCc2ccccc21 | 6% (active) |
| Cc1ccc(NC(=O)Cc2cccc(F)c2)c(S(=O)(=O)N2CCOCC2)c1 | -1.09% |
| COc1cccc(NC(=O)C/C(C)=N/NC(=O)C2CCCCC2)c1 | -0.19% |
| Fc1ccccc1/C=N/Nc1cc(N2CCCCC2)ncn1 | 3.71% (active) |
| COc1ccccc1Cc1c(-c2ccc(F)cc2)nc2ccc(C)cn12 | 4.57% (active) |
| O=C(NC1CCCCN(Cc2ccc(Cl)cc2)C1=O)c1ccc(Br)cc1 (stereo not drawn) | -1.64% |
| O=C(Nc1ccccc1)Nc1nc2ccccc2s1 | 9.89% (active) |
| CCOC(=O)CNC(=O)CSc1ncccc1-c1nc2ccccc2[nH]1 | 0.2% |
| COC(=O)c1cc(S(=O)(=O)N2CCN(c3ccccc3C)CC2)cn1C | -1.02% |
| O=C(NCCCn1ccnc1)c1cc2c(s1)CCCC2 | -1.19% |
| CC(C)(C)c1ccc(/C=C/C(=O)NCCCn2ccnc2)cc1 | 0.37% |

— PubChem BioAssay AID652010 (The Scripps Research Institute Molecular Screening Center, 2013)
